Reference: the supplement of paper PMC10849652
The full data set covers some 8,800 targets. This sample favours those with a hit. About 0.5% of all pairs of compound and target were hits. Unmarked numbers belong to inactive results.

Tests used:
Experiment in all cases: log2 fold change, soluble protein after heating vs DMSO (PISA); higher = thermal stabilisation; K562 lysate, 10 uM; active = over 0.2 and 3.5 SD of the protein, either way, in both replicates (recomputed)
erlotinib = compound: C#Cc1cccc(Nc2ncnc3cc(OCCOC)c(OCCOC)cc23)c1 [erlotinib]
Method in brief: (§1)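 Values give the log-two fold change in thermal stability against solvent controls, from duplicates. Crude K562 extract at 1 mg/mL protein, made by dounce homogenisation in PBS pH 7.4 with 1 mM MgCl2, was treated with 10 μM compound for 30 min. After 3 min heating across 48°C-58°C, aliquots were pooled, adjusted to 0.5% NP-40 at 4°C and centrifuged at 21,000xg for 90 min. The supernatant was measured by TMTpro 16plex LC-MS/MS with channel sums equalised.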

[1] = compound: C/C(=N\NC(=O)C1=CC(=CC=C1)S(=O)(=O)N2CCOCC2)/C3=C(C=CC(=C3)Cl)O
Method in brief: as §1

[2] = compound: C1=CC(=CC=C1C2=NC3=C(N2)C=C(C=C3)C(=O)N)OC4=CC=C(C=C4)Cl
Method in brief: as §1

[3] = compound: C1=CC2=C(C=CC(=C2)/C=C\3/C(=O)NC(=NCC4=CC=CS4)S3)N=C1
Method in brief: as §1

[4] = compound: C1=CC2=NC=CN=C2C=C1/C=C/3\C(=O)NC(=O)S3
Method in brief: as §1

[5] = compound: C1=CC=C(C=C1)C2=NC(=C(N2)C3=CC=NC=C3)C4=CC(=C(C=C4)Cl)O
Method in brief: as §1

[6] = compound: C1=CC=C2C(=C1)C3=NNC4=CC=CC(=C43)C2=O
Method in brief: as §1

[7] = compound: C1CCN(C1)C(=O)NC2=CC=CC(=C2)NC3=NC=C(C(=N3)NCCC4=CN=CN4)Br
Method in brief: as §1

[8] = compound: C1CN(CCC1(CC2=CC=C(C=C2)Cl)N)C3=NC=NC4=C3C=CN4
Method in brief: as §1

IRAK-1-4 Inhibitor I = compound: C1COCCN1CCN2C3=CC=CC=C3N=C2NC(=O)C4=CC(=CC=C4)[N+](=O)[O-] [IRAK-1-4 Inhibitor I]
Method in brief: as §1

ibrutinib = compound: C=CC(=O)N1CCC[C@@H](n2nc(-c3ccc(Oc4ccccc4)cc3)c3c(N)ncnc32)C1 [ibrutinib]
Method in brief: as §1

ralimetinib = compound: CC(C)(C)Cn1c(N)nc2ccc(-c3[nH]c(C(C)(C)C)nc3-c3ccc(F)cc3)nc21 [ralimetinib]
Method in brief: as §1

[9] = compound: CC(C)(O)CC(=O)NCCn1ccc2ncnc(Nc3ccc(Oc4cccc(C(F)(F)F)c4)c(Cl)c3)c21
Method in brief: as §1

[10] = compound: CC(C)C1=C2N=C(C=C(N2N=C1)NCC3=CC=CC=C3)NCCCCCCN
Method in brief: as §1

[11] = compound: CC1=C(C(CC(=O)N1)C2=CC=C(C=C2)C(F)(F)F)C(=O)NC3=C(C=C4C(=C3)C=NN4)F
Method in brief: as §1

[12] = compound: CC1=C(C2=C(C=C1)C(=O)C3=CC=CC=C3N2CCCN)C
Method in brief: as §1

[13] = compound: CC1=C(C=C(C=C1)NC(=O)C2=CC(=CC=C2)C(C)(C)C#N)NC3=CC4=C(C=C3)N=CN(C4=O)C
Method in brief: as §1

[14] = compound: CC1=C(C=C(C=C1)NC(=O)C2=CC(=CC=C2)N(C)C)NC(=O)C3=CC=C(C=C3)O
Method in brief: as §1

[15] = compound: CC(=O)c1cnc2ccc(-c3cc(Cl)c(O)c(Cl)c3)nc2c1N[C@H]1CC[C@H](CN(C)C)CC1
Method in brief: as §1

[16] = compound: CC1=CC=C(C=C1)SC2=C3C=C(SC3=CN=C2)C(=O)N
Method in brief: as §1

Sequence of UniProt Q96K21 (Q96K21 whole entry, looked up): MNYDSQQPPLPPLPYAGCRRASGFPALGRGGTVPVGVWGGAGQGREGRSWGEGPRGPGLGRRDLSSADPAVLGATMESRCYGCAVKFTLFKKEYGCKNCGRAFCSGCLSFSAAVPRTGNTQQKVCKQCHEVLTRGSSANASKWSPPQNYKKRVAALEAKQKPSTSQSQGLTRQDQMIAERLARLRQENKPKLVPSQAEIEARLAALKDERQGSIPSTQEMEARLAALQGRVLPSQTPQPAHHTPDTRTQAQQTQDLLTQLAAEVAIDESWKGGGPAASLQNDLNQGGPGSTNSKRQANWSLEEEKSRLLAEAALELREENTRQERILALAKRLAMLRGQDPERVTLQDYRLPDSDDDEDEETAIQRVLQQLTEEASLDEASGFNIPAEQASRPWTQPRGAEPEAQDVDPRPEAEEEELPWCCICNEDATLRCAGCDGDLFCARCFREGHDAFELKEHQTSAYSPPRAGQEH
Sequence of UniProt Q9Y6I7 (Q9Y6I7 whole entry, looked up): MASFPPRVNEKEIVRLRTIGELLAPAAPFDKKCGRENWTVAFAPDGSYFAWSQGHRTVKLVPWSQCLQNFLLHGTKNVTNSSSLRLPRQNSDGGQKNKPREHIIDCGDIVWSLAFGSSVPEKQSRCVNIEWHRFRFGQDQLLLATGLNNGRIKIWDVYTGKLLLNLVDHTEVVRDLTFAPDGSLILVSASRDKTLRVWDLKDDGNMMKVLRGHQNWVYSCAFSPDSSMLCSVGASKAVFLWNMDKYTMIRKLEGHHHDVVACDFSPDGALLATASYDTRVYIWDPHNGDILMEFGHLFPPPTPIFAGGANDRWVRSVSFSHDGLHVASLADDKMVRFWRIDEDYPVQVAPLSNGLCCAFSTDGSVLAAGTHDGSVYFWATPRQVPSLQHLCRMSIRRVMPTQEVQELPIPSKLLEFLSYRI
Sequence of UniProt Q5MNZ9 (Q5MNZ9 whole entry, looked up): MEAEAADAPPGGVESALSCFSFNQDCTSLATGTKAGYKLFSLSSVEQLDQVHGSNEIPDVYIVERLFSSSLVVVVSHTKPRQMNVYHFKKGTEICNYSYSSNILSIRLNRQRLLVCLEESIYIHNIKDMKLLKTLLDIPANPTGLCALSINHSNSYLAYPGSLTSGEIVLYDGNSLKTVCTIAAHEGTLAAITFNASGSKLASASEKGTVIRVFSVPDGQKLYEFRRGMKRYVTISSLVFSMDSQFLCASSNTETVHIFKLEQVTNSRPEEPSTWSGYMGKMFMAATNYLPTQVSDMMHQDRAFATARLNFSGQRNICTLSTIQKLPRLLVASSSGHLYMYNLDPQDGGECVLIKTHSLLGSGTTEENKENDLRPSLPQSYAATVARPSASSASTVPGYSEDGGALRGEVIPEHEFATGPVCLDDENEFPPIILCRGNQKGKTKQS
Sequence of UniProt P40337 (P40337 whole entry, looked up): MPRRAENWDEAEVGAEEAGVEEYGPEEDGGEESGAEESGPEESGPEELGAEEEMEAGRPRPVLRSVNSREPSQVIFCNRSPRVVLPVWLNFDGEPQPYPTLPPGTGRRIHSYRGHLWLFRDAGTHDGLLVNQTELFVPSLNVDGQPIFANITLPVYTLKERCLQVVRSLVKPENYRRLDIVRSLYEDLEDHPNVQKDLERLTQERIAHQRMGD
Sequence of UniProt Q9H582 (Q9H582 whole entry, looked up): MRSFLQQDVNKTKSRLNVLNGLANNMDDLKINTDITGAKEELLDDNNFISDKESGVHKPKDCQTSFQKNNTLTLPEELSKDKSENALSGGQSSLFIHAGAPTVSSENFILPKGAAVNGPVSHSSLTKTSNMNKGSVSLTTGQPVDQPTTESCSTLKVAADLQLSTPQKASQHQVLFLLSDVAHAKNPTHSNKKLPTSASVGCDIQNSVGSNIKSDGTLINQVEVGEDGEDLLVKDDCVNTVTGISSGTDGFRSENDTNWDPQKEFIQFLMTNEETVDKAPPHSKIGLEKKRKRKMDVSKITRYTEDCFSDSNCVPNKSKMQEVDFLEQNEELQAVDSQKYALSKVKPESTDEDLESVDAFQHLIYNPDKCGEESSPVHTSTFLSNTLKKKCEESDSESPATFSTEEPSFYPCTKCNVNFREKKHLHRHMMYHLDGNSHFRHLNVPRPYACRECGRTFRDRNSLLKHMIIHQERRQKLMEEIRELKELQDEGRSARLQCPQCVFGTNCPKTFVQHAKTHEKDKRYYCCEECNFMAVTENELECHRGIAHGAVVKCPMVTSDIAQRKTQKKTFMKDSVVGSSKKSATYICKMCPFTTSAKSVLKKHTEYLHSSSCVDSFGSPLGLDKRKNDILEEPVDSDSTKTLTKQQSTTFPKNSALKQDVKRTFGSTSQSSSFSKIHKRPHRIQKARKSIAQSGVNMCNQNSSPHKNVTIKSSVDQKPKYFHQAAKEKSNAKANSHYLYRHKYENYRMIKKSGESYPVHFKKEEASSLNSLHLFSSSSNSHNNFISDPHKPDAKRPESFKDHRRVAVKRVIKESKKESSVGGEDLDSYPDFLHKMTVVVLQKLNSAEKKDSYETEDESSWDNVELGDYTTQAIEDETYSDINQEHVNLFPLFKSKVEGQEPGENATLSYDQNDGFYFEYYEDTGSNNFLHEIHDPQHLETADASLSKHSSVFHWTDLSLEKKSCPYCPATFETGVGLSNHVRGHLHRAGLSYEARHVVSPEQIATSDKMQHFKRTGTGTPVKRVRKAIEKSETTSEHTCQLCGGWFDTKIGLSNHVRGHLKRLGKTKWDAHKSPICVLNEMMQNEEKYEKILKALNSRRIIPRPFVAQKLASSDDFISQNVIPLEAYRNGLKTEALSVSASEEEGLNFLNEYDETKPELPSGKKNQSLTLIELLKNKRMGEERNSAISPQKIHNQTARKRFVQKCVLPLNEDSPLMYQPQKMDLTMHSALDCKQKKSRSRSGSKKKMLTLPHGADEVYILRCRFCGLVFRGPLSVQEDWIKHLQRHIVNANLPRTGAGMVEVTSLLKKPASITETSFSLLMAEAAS
Sequence of UniProt Q6PHR2 (Q6PHR2 whole entry, looked up): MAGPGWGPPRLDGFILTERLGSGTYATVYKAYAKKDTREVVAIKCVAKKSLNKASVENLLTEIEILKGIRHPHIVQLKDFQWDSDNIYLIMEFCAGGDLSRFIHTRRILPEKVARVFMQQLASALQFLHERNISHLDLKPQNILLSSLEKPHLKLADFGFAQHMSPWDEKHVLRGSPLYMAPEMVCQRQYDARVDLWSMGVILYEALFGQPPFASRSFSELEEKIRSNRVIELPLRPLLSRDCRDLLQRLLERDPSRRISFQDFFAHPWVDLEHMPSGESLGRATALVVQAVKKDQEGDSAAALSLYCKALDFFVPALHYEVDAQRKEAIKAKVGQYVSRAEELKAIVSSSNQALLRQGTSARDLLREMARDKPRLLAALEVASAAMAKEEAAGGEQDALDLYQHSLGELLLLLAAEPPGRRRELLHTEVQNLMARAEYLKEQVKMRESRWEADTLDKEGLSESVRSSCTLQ
Sequence of UniProt Q15776 (Q15776 whole entry, looked up): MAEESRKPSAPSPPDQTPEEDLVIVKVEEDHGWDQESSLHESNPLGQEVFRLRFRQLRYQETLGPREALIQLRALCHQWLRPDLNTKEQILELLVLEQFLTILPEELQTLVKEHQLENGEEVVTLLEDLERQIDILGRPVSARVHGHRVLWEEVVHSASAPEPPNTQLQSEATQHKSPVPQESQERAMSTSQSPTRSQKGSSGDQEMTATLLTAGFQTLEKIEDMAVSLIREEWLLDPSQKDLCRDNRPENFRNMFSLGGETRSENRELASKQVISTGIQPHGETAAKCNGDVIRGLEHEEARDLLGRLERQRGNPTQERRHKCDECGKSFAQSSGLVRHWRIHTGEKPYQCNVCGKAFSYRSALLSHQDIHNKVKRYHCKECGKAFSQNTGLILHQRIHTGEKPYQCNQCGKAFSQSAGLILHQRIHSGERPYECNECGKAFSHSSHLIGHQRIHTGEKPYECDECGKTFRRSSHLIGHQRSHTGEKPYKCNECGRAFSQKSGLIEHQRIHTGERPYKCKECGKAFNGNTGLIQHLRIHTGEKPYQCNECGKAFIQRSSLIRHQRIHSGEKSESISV
Sequence of UniProt Q15906 (Q15906 whole entry, looked up): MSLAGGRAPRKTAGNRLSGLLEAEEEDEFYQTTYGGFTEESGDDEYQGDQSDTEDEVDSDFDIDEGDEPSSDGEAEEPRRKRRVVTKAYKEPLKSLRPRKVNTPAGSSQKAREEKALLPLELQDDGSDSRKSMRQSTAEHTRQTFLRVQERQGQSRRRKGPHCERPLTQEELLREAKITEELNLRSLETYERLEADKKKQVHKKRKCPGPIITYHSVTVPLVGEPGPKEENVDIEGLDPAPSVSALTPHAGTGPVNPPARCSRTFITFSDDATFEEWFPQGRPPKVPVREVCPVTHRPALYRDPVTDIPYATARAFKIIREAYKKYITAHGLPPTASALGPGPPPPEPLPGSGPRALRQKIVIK
Sequence of UniProt Q8IUH5 (Q8IUH5 whole entry, looked up): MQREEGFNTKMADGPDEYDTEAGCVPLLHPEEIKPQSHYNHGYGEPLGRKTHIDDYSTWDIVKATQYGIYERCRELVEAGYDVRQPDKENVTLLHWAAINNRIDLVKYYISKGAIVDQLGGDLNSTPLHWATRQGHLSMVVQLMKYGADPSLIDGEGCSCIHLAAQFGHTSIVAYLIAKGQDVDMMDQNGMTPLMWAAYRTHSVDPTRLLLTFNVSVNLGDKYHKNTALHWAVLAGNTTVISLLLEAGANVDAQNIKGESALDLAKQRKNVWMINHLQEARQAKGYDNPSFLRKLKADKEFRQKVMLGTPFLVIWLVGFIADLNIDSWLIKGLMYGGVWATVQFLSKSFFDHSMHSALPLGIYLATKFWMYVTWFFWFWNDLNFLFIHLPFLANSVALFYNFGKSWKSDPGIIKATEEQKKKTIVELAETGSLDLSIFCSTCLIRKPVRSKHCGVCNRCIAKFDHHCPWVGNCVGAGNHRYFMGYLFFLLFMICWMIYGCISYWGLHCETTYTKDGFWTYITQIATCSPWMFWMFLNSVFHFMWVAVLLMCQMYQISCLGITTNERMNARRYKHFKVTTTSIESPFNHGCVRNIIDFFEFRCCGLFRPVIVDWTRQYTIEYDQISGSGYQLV

Row | Target | log2 fold change (erlotinib) | log2 fold change [1] | log2 fold change [2] | log2 fold change [3] | log2 fold change [4] | log2 fold change [5] | log2 fold change [6] | log2 fold change [7] | log2 fold change [8] | log2 fold change (IRAK-1-4 Inhibitor I) | log2 fold change (ibrutinib) | log2 fold change (ralimetinib) | log2 fold change [9] | log2 fold change [10] | log2 fold change [11] | log2 fold change [12] | log2 fold change [13] | log2 fold change [14] | log2 fold change [15] | log2 fold change [16]
1 | USP22 (UniProt Q9UPT9) | 0.072 | 0.019 | -0.025 | 0.048 | -0.022 | -0.003 | -0.013 | -0.021 | 0.004 | -0.005 | -0.031 | 0.023 | 0.006 | 0.027 | -0.057 | -0.034 | 0.065 | 0.056 |  | 
2 | XPOT (UniProt F5GYW6) |  |  |  |  |  |  |  |  |  |  |  |  |  |  |  |  |  |  | -0.027 | 0.041
3 | WIPI1 (UniProt Q5MNZ9) | -0.025 |  | -0.006 |  | -0.016 | -0.027 |  | 0.035 | -0.013 | -0.007 | 0.098 | 0.002 | 0.019 | -0.008 | 0.1 | -0.023 | -0.005 | -0.009 | -0.062 | -0.033
4 | UNC13A (UniProt Q9UPW8) | 0.069 |  | 0.039 |  |  |  |  |  |  |  |  |  |  | 0.022 | -0.053 |  |  |  |  | 
5 | ULK3 isoform 4 (UniProt Q6PHR2) | 0.156 | 0.149 | -0.008 | -0.151 | -0.053 |  | 0.177 | 0.179 | 0.01 |  | -0.08 |  |  | -0.091 |  | -0.06 | 0.094 |  | -0.024 | 0.08
6 | ZDHHC17 (UniProt Q8IUH5) |  | 0.197 |  | 0.011 |  | -0.082 | -0.247 | -0.066 | -0.027 | 0.205 |  | 0.077 | 0.047 |  | -0.001 | 0.161 | -0.171 | -0.067 | -0.063 | -0.032
7 | ZKSCAN8 (UniProt Q15776) | -0.005 | -0.418 | -0.148 | 0.004 |  | -0.001 | -0.04 | 0.031 | 0.006 | 0.077 |  | -0.021 | -0.002 | 0.229 | 0.098 | 0.008 | -0.008 | 0.04 | 0.514 (active) | -0.054
8 | ZNF644 (UniProt Q9H582) | 0.192 | -0.085 | 0.071 | 0.075 | 0.066 | -0.115 | -0.04 | 0.036 | -0.037 | 0.035 | 0.07 | -0.023 | 0.052 | 0.038 | -0.061 | 0.042 | -0.005 | -0.02 |  | 
9 | ZFYVE19 isoform 3 (UniProt Q96K21) |  |  |  |  | 0.038 |  |  |  |  |  | 0.085 |  |  |  |  |  |  |  | -0.084 | 0.047
10 | WAS (UniProt P42768) | 0.023 |  | 0.074 |  | -0.149 |  |  | 0.007 | 0.026 |  | -0.06 |  |  | -0.01 | 0.071 | 0.143 |  |  |  | 
11 | ZNF593 (UniProt O00488) | -0.084 | -0.149 | 0.116 | 0.003 | 0.005 | -0.098 | 0.059 | 0 | 0.084 | 0.003 | 0.018 | 0.096 | 0.013 | -0.081 |  | -0.017 | -0.028 | -0.034 | 0.17 | -0.051
12 | UNKL (UniProt E9PDK2) |  | -0.088 |  | 0.166 | 0.061 |  | -0.122 | 0.155 | 0.156 |  | -0.191 |  |  |  |  | -0.086 | 0.025 |  |  | 
13 | VHL (UniProt P40337) | 0.088 | 0.034 | -0.016 | 0.059 | 0.032 | -0.09 | -0.003 | -0.007 | -0.107 | 0.02 | 0.033 | 0.09 | -0.027 | 0.06 | -0.045 | -0.109 | -0.013 | 0.024 |  | 
14 | YBEY (UniProt P58557) | 0.101 | -0.164 | 0.009 | -0.039 |  |  | -0.031 | -0.011 | 0.111 |  |  |  |  | 0.016 |  | -0.029 |  |  |  | 
15 | UTRN isoform 2 (UniProt P46939) | -0.222 |  | 0.247 |  | -0.072 |  |  | 0.135 | 0.171 |  | -0.03 |  |  | -0.012 |  |  |  |  |  | 
16 | WSB1 (UniProt Q9Y6I7) |  |  |  |  |  | 0.037 |  |  |  | -0.093 |  | 0.08 | -0.006 |  |  | -0.037 |  | -0.028 |  | 
17 | ZNF346 (UniProt Q9UL40) | -0.057 |  | -0.009 |  | -0.035 | -0.014 |  | 0.016 | -0.002 | 0.015 | -0.041 | -0.019 | -0.075 | -0.012 | -0.08 | 0.111 | -0.019 | -0.004 | 0.008 | 0.018
18 | ZSWIM8 isoform 4 (UniProt A7E2V4) | 0.025 | 0.508 (active) | -0.053 | 0.02 | -0.044 | -0.021 | -0.163 | -0.239 | 0.109 | -0.122 | -0.08 | 0.101 | -0.048 | 0.002 | -0.017 | 0.28 | -0.131 | 0.105 |  | 
19 | WAC isoform 5 (UniProt Q9BTA9) | -0.01 |  | -0.156 |  |  | 0.062 |  |  |  | 0.018 |  | 0.059 | -0.145 | -0.038 |  | 0.127 |  | 0.096 |  | 
20 | ZNF281 (UniProt Q9Y2X9) | -0.191 |  | -0.106 |  |  | 0.006 |  |  |  | 0.069 |  | -0.055 | 0.081 | 0.039 |  | -0.008 | -0.081 | -0.041 |  | 
21 | ZNF146 (UniProt Q15072) |  |  |  |  |  |  |  |  |  |  |  |  |  |  |  | -0.187 |  |  |  | 
22 | VPS72 (UniProt Q15906) | 0.056 | -0.036 | 0.046 | -0.057 |  | -0.04 | 0.052 | 0.024 | 0.059 | -0.008 |  | 0.046 | -0.06 | -0.028 | -0.098 | 0.005 | 0 | -0.01 | 0.016 | -0.038
23 | ZSCAN26 (UniProt Q16670) |  |  |  |  |  |  |  |  |  |  |  |  |  |  |  |  | 0.007 |  |  | 
